Data reported in PubChem BioAssay AID1006 (Sanford-Burnham Center for Chemical Genomics, 2008).
The whole screen tested about 200,000 compounds, of which about 3,000 (1.5%) were called active. This is one part of a sample in which actives are shown more often than they occur.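 Rule for the calls: active = inhibition above about 50% when tested at 10 µM (limit read from the data); inactive = the rest.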

target: Luciferin 4-monooxygenase (Photinus pyralis) (UniProt P08659); assay: firefly luciferase enzyme inhibitors, primary screen, artefact control for luciferase-based inhibitor screens, biochemical, luminescence, ATPLite (AID 1006); conditions: 10 min, at 10 µM, hits give high values
Sequence (P08659 whole entry, looked up): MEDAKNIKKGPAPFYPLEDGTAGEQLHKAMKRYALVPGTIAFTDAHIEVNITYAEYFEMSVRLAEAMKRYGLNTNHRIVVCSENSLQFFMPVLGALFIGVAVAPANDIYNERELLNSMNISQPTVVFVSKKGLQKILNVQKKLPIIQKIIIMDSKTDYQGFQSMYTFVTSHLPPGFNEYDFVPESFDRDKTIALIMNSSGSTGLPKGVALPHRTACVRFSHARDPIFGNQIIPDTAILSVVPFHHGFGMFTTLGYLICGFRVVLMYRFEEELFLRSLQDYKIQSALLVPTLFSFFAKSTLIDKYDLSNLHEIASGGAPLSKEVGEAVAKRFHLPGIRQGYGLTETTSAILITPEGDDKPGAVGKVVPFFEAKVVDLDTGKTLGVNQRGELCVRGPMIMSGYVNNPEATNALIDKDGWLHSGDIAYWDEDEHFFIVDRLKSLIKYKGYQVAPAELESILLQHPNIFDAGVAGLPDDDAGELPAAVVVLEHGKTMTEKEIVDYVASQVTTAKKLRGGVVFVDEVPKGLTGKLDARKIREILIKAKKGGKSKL

| SMILES | inhibition |
| --- | --- |
| Cc1ccc(S(=O)(=O)N(NC2=NS(=O)(=O)c3ccccc32)C(=O)c2ccccc2)cc1 | 0.4% (inactive) |
| Cc1ccc2[nH]c(C(=O)O)c(NC(=O)c3ccccc3[N+](=O)[O-])c2c1 | -4.8% (inactive) |
| O=C1c2cccnc2C(=O)N1Cc1cccs1 | -1.3% (inactive) |
| O=C(O)c1ccc(/C=N/NC(=O)c2ccc(Br)cc2)cc1 | 15.3% (inactive) |
| CC(C)(C)c1nnc(N/N=C/c2ccc(O)cc2)n(N)c1=O | 17.8% (inactive) |
| COc1ccccc1/C=C/C1=NC(=C\N(C)C)/C(=O)O1 | 0.6% (inactive) |
| COc1ccc(OCc2cccc(C(=O)N3CCCC3)c2)cc1 | 52.1% (active) |
| Cc1nnc(SCC(=O)NNC(=O)c2ccc(Cl)cc2)n1CC1CCCO1 (stereo not given) | -8.3% (inactive) |
| O=C(COC(=O)C1CCCCC1)Nc1ccc([N+](=O)[O-])cc1 | 2.8% (inactive) |
| CC(=O)Nc1ccc(-c2csc(NC(=O)Nc3ccccc3)n2)cc1 | -0.4% (inactive) |
| COc1cc2c(C(=O)N3CCN(C)CC3)c(CSc3ccccc3)n(C)c2cc1Br | -9.2% (inactive) |
| COc1ccc(C2=Nc3cc(C)ccc3OC2)cc1 | 77.4% (active) |
| CCOc1ccc2nc(Nc3nc4ccc(NC(C)=O)cc4s3)sc2c1 | 8.7% (inactive) |
| COc1cccc(OC)c1C(=O)Nc1ccc(N2CCCCC2)cc1 | -8.2% (inactive) |
| CN(C)/N=C/c1cn(-c2ccccc2)nc1-c1cccnc1 | 5.7% (inactive) |
| COc1ccc(NS(=O)(=O)c2cc(NC(=O)/C=C/c3cc(OC)c(OC)c(OC)c3)ccc2N2CCCCC2)cc1 | -5% (inactive) |
| c1cc(-c2nn[nH]n2)ccc1CN1CCCCC1 | -3.9% (inactive) |
| O=C(NC(Cc1c[nH]c2ccccc12)C(=O)O)/C(=C/c1ccco1)NC(=O)c1ccccc1 (stereo not given) | -0.6% (inactive) |
| CSc1ccccc1-c1nnc(-c2ccc(Cl)cc2)o1 | 53.8% (active) |
| CCCC(=O)Nc1cccc(-c2cn3ccsc3n2)c1 | 40% (inactive) |
| CCNc1nc(-c2cc3ccccc3o2)cs1 | 64.9% (active) |
| COc1ccc(-c2cn3cccnc3n2)cc1 | 59.3% (active) |
| COc1ccc(-c2nc(SCC(=O)N3CCOCC3)n[nH]2)cc1 | 9.9% (inactive) |
| COc1ccc(C2=NOC3(CC(=O)N(c4ccc(C)cc4)C3=O)C2)cc1 (stereo not given) | -1.7% (inactive) |
| CCc1c(C)sc(NC(=O)/C=C/c2ccc3c(c2)OCO3)c1C(=O)OC | 5% (inactive) |

| SMILES | inhibition |
| --- | --- |
| Cc1cc(OC(=O)c2ccccc2Cl)ccc1N1C(=O)CCC1=O | 69% (active) |
| O=C(N/N=C/C=C/c1ccco1)c1cccs1 | 12.4% (inactive) |
| COc1cccc(C(=O)NNC(=O)c2ccccc2Br)c1 | 2.9% (inactive) |
| COc1ccc(-c2nc(-c3ccccc3)no2)c(OC)c1 | 85.4% (active) |
| O=C(Oc1ccccc1)c1ccc2nccnc2c1 | 13.3% (inactive) |
| O=C(CCCN1C(=O)/C(=C\c2ccco2)SC1=S)Nc1cccc2ccccc12 | -1.3% (inactive) |
| COc1cc(OC)c(C2=NOC(C(=O)Nc3c(C)n(C)n(-c4ccccc4)c3=O)C2)cc1Cl (stereo not given) | -5.5% (inactive) |
| CCOc1cccc(-n2nnnc2-c2ccc(OC)cc2)c1 | -0.7% (inactive) |
| CC(C)c1cc(C(N)=O)c(NC(=O)c2cccc(COc3ccc(Br)cc3)c2)s1 | -2.6% (inactive) |
| CCn1c(/C=C/c2ccc([N+](=O)[O-])o2)nc2ccccc2c1=O | -6.1% (inactive) |
| Cc1ccc(C2=C/C(=C\c3cccnc3)C(=O)O2)cc1 | 52.2% (active) |
| O=C(CSc1ccc(/C=N/NC(=O)c2cccc(F)c2)o1)Nc1ccccc1 | 3.7% (inactive) |
| CN(C)CCCn1c(SCCN2C(=O)c3ccccc3C2=O)nc2ccccc2c1=O | -5.8% (inactive) |
| Cc1cc(N/N=C/c2ccccc2F)c2ccccc2n1 | -7.5% (inactive) |
| COc1ccc(C(=S)Nc2ccccc2)cc1 | 8.7% (inactive) |
| O=C(CN1CCc2ccccc21)NC(c1ccccc1)c1ccccc1 | -10.6% (inactive) |
| Cc1ccsc1C(=O)OCC(=O)c1cc2ccccc2o1 | 1.6% (inactive) |
| COc1ccc(C(=O)Nc2ccccc2C(=O)N/N=C/c2ccc(O)c(OC)c2)cc1 | 98.3% (active) |
| Cc1cccc(NC(=O)/C=C/c2ccc3c(c2)OCO3)n1 | 89.3% (active) |
| CCc1ccccc1NC(=O)CN(c1ccc(OC)cc1OC)S(=O)(=O)c1ccccc1[N+](=O)[O-] | -10.9% (inactive) |
| O=C(/C=C/c1ccccc1)c1ccoc1 | 14% (inactive) |
| COc1ccc(C(=O)Nc2ccc(S(=O)(=O)NC(C)C)cc2)cc1 | -3.1% (inactive) |
| O=C(CSc1nc2ccccc2[nH]1)c1cccs1 | 5.4% (inactive) |
| COc1cc(/C=N/NC(=O)c2ccccc2)ccc1OS(=O)(=O)c1ccccc1 | -2.6% (inactive) |
| CN1C(=O)/C(=C\c2cc(Br)cs2)c2ccccc21 | 32.4% (inactive) |

| SMILES | inhibition |
| --- | --- |
| O=C(Oc1ccc([N+](=O)[O-])cc1)c1ccc2ccccc2n1 | 41.6% (inactive) |
| CCOc1ccc2nc(SC(CC)C(=O)Nc3cc(C)on3)sc2c1 (stereo not given) | -3.8% (inactive) |
| CCOc1ncccc1C(=O)OCc1cn2cc(Cl)ccc2n1 | -4.4% (inactive) |
| COc1ccc(/C=C/C(=O)Nc2cccnc2)cc1OC | 13% (inactive) |
| O=C(CCNS(=O)(=O)c1ccc(Br)s1)NCc1ccccc1Cl | -3.8% (inactive) |
| COc1ccc(C2Nc3ccccc3C(=O)N2c2ccc(Cl)cc2)cc1Cn1cc([N+](=O)[O-])cn1 (stereo not given) | -5.8% (inactive) |
| Cc1cccc(NC(=O)NC(=S)NC(=O)c2ccccc2)c1 | 12.7% (inactive) |
| c1ccc2c(NC3C4CC5CC(C4)CC3C5)nc(N3CCOCC3)nc2c1 (stereo not given) | -8.2% (inactive) |
| CC1CCN(C(=S)c2ccc(-c3ccc(Cl)cc3Cl)o2)CC1 | 3.9% (inactive) |
| Cc1ccc(C2=N/C(=C\c3ccc(OS(=O)(=O)c4ccc(C)cc4)cc3)C(=O)O2)cc1 | -8.9% (inactive) |
| CCNC(=O)CCc1nc(-c2ccc(C(C)(C)C)cc2)no1 | 52.3% (active) |
| NC1=NN(c2cccc(C(=O)O)c2)C(=O)C1 | -2.1% (inactive) |
| Cc1ccc(S(=O)(=O)N2CCC(C(=O)NCC3CCCO3)CC2)cc1 (stereo not given) | -6.3% (inactive) |
| COc1ccc(C(=O)COC(=O)c2ccc3ccccc3n2)cc1 | 19.4% (inactive) |
| CC(=C/c1ccccc1)/C=N/NC(=O)c1cc(C)oc1C | 78.3% (active) |
| COc1ccc(Nc2ncc(F)c(N3CCOCC3)n2)cc1 | 75.2% (active) |
| O=C(Nc1ccc(NC(=O)c2cccs2)cn1)c1ccco1 | 83.2% (active) |
| N/C(=N\OC(=O)c1ccc2c(c1)OCO2)c1ccc(Br)cc1 | 60.6% (active) |
| CC(=O)c1sc(N/N=C\c2ccc(C)cc2)nc1C | -5.2% (inactive) |
| O=C(NNc1ncnc2c1cnn2-c1ccccc1)c1ccco1 | 6% (inactive) |
| CCOc1ccc(OCc2cccc(C(=O)N(CC)CC)c2)cc1 | 68% (active) |
| COc1ccc(/C(N)=N/OC(=O)Cc2ccccc2)cc1 | 10.9% (inactive) |
| COc1cccc(C(=O)Nc2cc3c(cc2Br)OCCCO3)c1 | 64.3% (active) |
| Cc1ccc(-c2csc(SCC(=O)Nc3cc(C)on3)n2)cc1 | -4.8% (inactive) |
| Cc1noc(C)c1COc1ccc2ccc(=O)oc2c1 | -2.2% (inactive) |

| SMILES | inhibition |
| --- | --- |
| CC(C)NC(=S)NN=C1CCCCCCCCCCC1 | -6.7% (inactive) |
| Cc1ccn(-c2cccc(-n3ccc(C)n3)n2)n1 | 61.1% (active) |
| CC(C)c1cc(NCc2ccccn2)n2c(nc3ccccc32)c1C#N | -5.4% (inactive) |
| COc1cc(NC(=O)COc2ccccc2Cl)ccc1NC(=O)C(C)C | -2.5% (inactive) |
| CCC(C)(NC(=O)c1ccccn1)C(=O)NC1CCCCC1 (stereo not given) | -4.6% (inactive) |
| COc1cc(/C=C/C(=O)OCC(=O)N2CCOCC2)ccc1OCC#N | -6% (inactive) |
| CCc1cc2c(=O)c(-c3ccc(F)cc3)c(C(F)(F)F)oc2cc1OCC(=O)O | -5.2% (inactive) |
| COc1ccc(NC(C(=O)Nc2cccc(C(C)=O)c2)c2ccccc2)cc1 (stereo not given) | 1.7% (inactive) |
| Cc1ccc(C)c(CSc2nc(-c3ccco3)nc3c2c(=O)n(C)c(=O)n3C)c1 | 0.1% (inactive) |
| CCCc1nnc(NC(=O)c2cc(OC)cc(OC)c2)s1 | -1.1% (inactive) |
| CN(C(=O)c1ccno1)c1nnc(-c2cccnc2)s1 | 0.1% (inactive) |
| Cc1ccc(C)c(N2C(=O)CS/C2=N\NC(=O)c2ccccc2Cl)c1 | -0.5% (inactive) |
| C1=C(CCNc2ncnc3c2cnn3-c2ccccc2)CCCC1 | 10.5% (inactive) |
| N/C(=N\OC(=O)CCc1ccccc1)c1ccc(Cl)cc1 | 0.8% (inactive) |
| Cc1ccc(-n2c(C)cc(/C=C(\C#N)C(=O)NCC3CCCO3)c2C)cc1 (stereo not given) | 72.2% (active) |
| O=C(Nc1ccc(Cl)cn1)c1ccc2c(c1)OCCO2 | 82.7% (active) |
| CN(c1ccc2nc3ccccc3c(=O)n2n1)C1CCCCC1 | 96.2% (active) |
| CN1CCN(C(=O)N2c3ccccc3CCc3ccccc32)CC1 | -4.4% (inactive) |
| Cc1cccc(C(=O)N2CCCN(C(=O)c3cccc(C)c3)CC2)c1 | -3% (inactive) |
| Cc1cc(C)n2nc(C(=O)N(C)C(c3ccccc3)c3ccccc3)nc2n1 | -7% (inactive) |
| C/C(=C\C(=O)c1ccc(Br)cc1)N1CCCCC1 | 3.9% (inactive) |
| C/C(N)=C(/C#N)C(=O)COC(=O)c1cc(-c2ccc(C)cc2)nc2ccccc12 | 12.9% (inactive) |
| CCN(CC)c1ccc2oc(=O)c(C)nc2c1 | -3% (inactive) |
| Cc1ccc(S(=O)(=O)N(CC(=O)Nc2cccc([N+](=O)[O-])c2)Cc2ccc(Cl)cc2)cc1 | -6.1% (inactive) |
| O=C(Cc1cccs1)Nc1nnc(C2CC2)s1 | -1.8% (inactive) |
